“And” between values parts separate entries of the source, which are not always exact repeats. Equal entries are not always repeated. Records with an inconclusive call do not appear. More than one record can exist for a structure, and the calls need not agree. The source made the active and inactive calls. Rule for the calls, unless noted: active = hit-call score of the fitted dose curve at least 0.9, where 1 is the maximum; inactive = score below 0.9.

The target of test [1] is human RAR-related Orphan Receptor gamma (RORg), RORC (gene 6097) (UniProt P51449). As to the kind of experiment: ATG_RORg_TRANS: Attagene TRANS-FACTORIAL HepG2 Assay for human RAR-related Orphan Receptor gamma (RORg) (AID 2283011; active = hit-call score of the fitted dose curve at least 0.9, where 1 is the maximum). The method, boiled down:
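Reporter transcripts from a transfected RORg-GAL4 chimera in HepG2 cells were quantified 24 h after dosing by RT-PCR, 6-FAM labelling, HpaI digestion and capillary electrophoresis; increases over DMSO baseline were fitted.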

Test [2] deals with Retinoic acid receptor RXR-alpha (Homo sapiens) (UniProt P19793). As to the kind of experiment: ATG_RXRa_TRANS: Attagene TRANS-FACTORIAL HepG2 Assay for human Retinoid X Receptor alpha (RXRa) (AID 2283012; active = hit-call score of the fitted dose curve at least 0.9, where 1 is the maximum). The method, boiled down:
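Cells (HepG2) carried transiently transfected GAL4-responsive reporter units. Following a 24 h chemical incubation, reporter mRNA induction was read via RT-PCR fragment analysis; DMSO served as negative control and baseline.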

For test [3], the target named is human Thyroid Receptor alpha (THRa1), THRA (gene 7067) (UniProt P10827). Description: ATG_THRa1_TRANS: Attagene TRANS-FACTORIAL HepG2 Assay for human Thyroid Receptor alpha (THRa1) (AID 2283014; active = hit-call score of the fitted dose curve at least 0.9, where 1 is the maximum). In short, it runs like this:
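Transcripts from GAL4-UAS-driven reporters, measured after 24 h compound exposure by RT-PCR plus capillary electrophoresis of 6-FAM-labeled fragments, were fitted for gain of signal relative to DMSO. Cells: transiently transfected HepG2 expressing NR-Gal4 chimeras.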

Read-out in test [4]: E-selectin (Homo sapiens) (UniProt P16581)
Description: BSK_3C_Eselectin: BioMAP Diversity Plus: 3C Assay for Eselectin Biomarker Activity (AID 2283015).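 Note: cell surface E-selectin protein quantified by ELISA 24 h after dosing.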 Conditions: primary human endothelial cells (HUVEC); actives raise or lower the signal. The method, boiled down:
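E-selectin ELISA readout, fitted bidirectionally relative to DMSO, taken 24 h post-dosing in HUVEC cultures of the 3C system. Overt cytotoxicity tracked with sulforhodamine B staining of parallel wells.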

Read-out in test [5]: Interleukin-1 alpha (IL1a), IL1A (gene 3552)
As to the kind of experiment: BSK_BE3C_IL1a: BioMAP Diversity Plus: BE3C Assay for Interleukin-1 alpha (IL1a) Biomarker Activity (AID 2283016). The settings on record: primary human bronchial epithelial cells; actives raise or lower the signal. The method, boiled down:
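Cultures of primary human bronchial epithelial cells receive test chemical. After 24 h, IL-1a is quantified by ELISA, while parallel wells are fixed in TCA and SRB-stained for total protein. Changes in either direction are fitted relative to DMSO.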

Read-out in test [6]: Monocyte Chemoattractant Protein-1 (MCP1), CCL2 (gene 6347)
As to the kind of experiment: BSK_3C_MCP1: BioMAP Diversity Plus: 3C Assay for Monocyte Chemoattractant Protein-1 (MCP1) Biomarker Activity (AID 2283017). Conditions: primary human endothelial cells (HUVEC); actives raise or lower the signal. The method, boiled down:
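MCP-1 was measured by ELISA 24 h after dosing in primary HUVEC 3C cultures and fitted in both directions relative to DMSO; cytotoxicity was checked by SRB total-protein staining in parallel wells.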

Read-out in test [7]: Monocyte Chemoattractant Protein-1 (MCP1), CCL2 (gene 6347)
As to the kind of experiment: BSK_4H_MCP1: BioMAP Diversity Plus: 4H Assay for Monocyte Chemoattractant Protein-1 (MCP1) Biomarker Activity (AID 2283018). Conditions: primary human endothelial cells (HUVEC); actives raise or lower the signal. The method, boiled down: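 Readout: MCP-1 ELISA on compound-treated HUVEC, sampled 24 h post-dosing. Baseline and negative control DMSO; bidirectional fit. Overt toxicity checked alongside by sulforhodamine B protein staining at time of biomarker measurement.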

Read-out in test [8]: Human Leukocyte Antigen - DR isotype (HLADR), HLA-DRA (gene 3122)
As to the kind of experiment: BSK_3C_HLADR: BioMAP Diversity Plus: 3C Assay for Human Leukocyte Antigen - DR isotype (HLADR) Biomarker Activity (AID 2283019).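 For outcome: ELISA of cell-surface HLA-DR on HUVEC 24 h after dosing.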 The settings on record: primary human endothelial cells (HUVEC); actives raise or lower the signal. In short, it runs like this:
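Bidirectional fitting against DMSO was applied to the HLA-DR ELISA signal from human umbilical vein endothelial cells, 24 h post-dose. Cytotoxicity came from parallel SRB total-protein staining; 3C proliferation was counted by SRB at 48 h.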

Read-out in test [9]: Interleukin-8 (IL8), CXCL8 (gene 3576)
Description: BSK_3C_IL8: BioMAP Diversity Plus: 3C Assay for Interleukin-8 (IL8) Biomarker Activity (AID 2283020). Conditions: primary human endothelial cells (HUVEC); actives raise or lower the signal. The method, boiled down:
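Human vascular endothelial cells (umbilical vein) in the 3C system; IL-8 level detected by ELISA at 24 h post-dose, with DMSO as baseline.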

Read-out in test [10]: Monokine induced gamma interferon (MIG), CXCL9 (gene 4283)
As to the kind of experiment: BSK_3C_MIG: BioMAP Diversity Plus: 3C Assay for Monokine induced gamma interferon (MIG) Biomarker Activity (AID 2283021). Conditions: primary human endothelial cells (HUVEC); actives raise or lower the signal. In short, it runs like this:
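After 24 h of treatment, human umbilical vein endothelial cultures (3C system) had their MIG biomarker level determined by ELISA, with DMSO serving as negative control.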

The target of test [11] is human Vitamin D Receptor (VDR), VDR (gene 7421) (UniProt P11473). Description: ATG_VDR_TRANS: Attagene TRANS-FACTORIAL HepG2 Assay for human Vitamin D Receptor (VDR) (AID 2283022; active = hit-call score of the fitted dose curve at least 0.9, where 1 is the maximum). In short, it runs like this: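 Transactivation by an exogenous VDR-Gal4 chimera in transiently transfected HepG2 cells was measured as reporter transcript level 24 hours after chemical treatment. RT-PCR products were analysed by capillary electrophoresis and fitted in the positive direction relative to DMSO.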

Test [12] can be described thus: BSK_3C_SRB: Viability Assessment in the BioMAP Diversity Plus: 3C Assay (AID 2283023).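 Note: fitted both ways against DMSO so a hit may be signal rise or drop.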 Conditions: primary human endothelial cells (HUVEC). In short, it runs like this: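 Cytotoxicity readout in parallel HUVEC 3C cultures: after 24 h compound exposure, cells fixed with 10% TCA, stained with 0.1% SRB and read at 560 nm. Gain or loss relative to DMSO fitted.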
Read-out in test [13]: Matrix Metallopeptidase 1 (MMP1), MMP1 (gene 4312)
Description: BSK_BE3C_MMP1: BioMAP Diversity Plus: BE3C Assay for Matrix Metallopeptidase 1 (MMP1) Biomarker Activity (AID 2283024). The settings on record: primary human bronchial epithelial cells; actives raise or lower the signal. The method, boiled down:
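Dose cells, wait 24 h, run MMP1 ELISA; cells are human bronchial epithelial primaries. Both increases and decreases relative to DMSO counted.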

Read-out in test [14]: Pselectin, SELP (gene 6403)
As to the kind of experiment: BSK_4H_Pselectin: BioMAP Diversity Plus: 4H Assay for Pselectin Biomarker Activity (AID 2283026). Conditions: primary human endothelial cells (HUVEC); actives raise or lower the signal. The method, boiled down:
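Human vascular endothelium from umbilical vein; P-selectin measured by ELISA at 24 h post-dose, with cytotoxicity checked by sulforhodamine B total-protein staining in parallel cultures (0.1% SRB after 10% TCA fixation, read at 560 nm).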

The nature of test [15]: BSK_4H_SRB: Viability Assessment in the BioMAP Diversity Plus: 4H Assay (AID 2283027).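 For AC50: curves fitted both ways versus DMSO so AC50 may be loss or gain.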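 Note: cells exposed to compound for 24 h before staining.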 Conditions: primary human endothelial cells (HUVEC). The method, boiled down:
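Human umbilical vein endothelial cells, 24 h after chemical dosing; total protein measured by 0.1% sulforhodamine B staining after 10% TCA fixation, read at 560 nm. Bidirectional fitting against DMSO.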

Read-out in test [16]: Thrombomodulin, THBD (gene 7056)
As to the kind of experiment: BSK_3C_Thrombomodulin: BioMAP Diversity Plus: 3C Assay for Thrombomodulin Biomarker Activity (AID 2283029). Conditions: primary human endothelial cells (HUVEC); actives raise or lower the signal. In short, it runs like this: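 Thrombomodulin ELISA, human primary HUVEC, 24 h post-dose; data fitted in both directions relative to DMSO.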

For test [17], the target named is human Retinoid X Receptor beta (RXRb), RXRB (gene 6257) (UniProt P28702). Description: ATG_RXRb_TRANS: Attagene TRANS-FACTORIAL HepG2 Assay for human Retinoid X Receptor beta (RXRb) (AID 2283013; active = hit-call score of the fitted dose curve at least 0.9, where 1 is the maximum). The method, boiled down:
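Multiplexed TRANS reporter assay in HepG2; 24 h dosing; reporter mRNA by RT-PCR/CE fluorescence; gain-of-signal relative to DMSO.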

A short description of test [18]: BSK_3C_Vis: BioMAP Diversity Plus: 3C Assay for Morphology Visualization (AID 2283025).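 For AC50: light microscopy image of cell morphology used as background control.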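 Note: fitted both ways so gain or loss versus DMSO counts.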 The settings on record: primary human endothelial cells (HUVEC). The method, boiled down:
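Endothelial cells from human umbilical vein were treated with test chemicals for 24 h and inspected by light microscopy for changes in cell conformation.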

Test [19] is described as follows: BSK_BE3C_SRB: Viability Assessment in the BioMAP Diversity Plus: BE3C Assay (AID 2283028). Conditions: primary human bronchial epithelial cells. The method, boiled down:
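Cytotoxicity read-out: SRB (0.1%) staining of TCA-fixed (10%) human lung bronchial epithelial cells, absorbance 560 nm, 24 h post-dosing. Curves fitted both directions relative to DMSO.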

Chain of Retinoic acid receptor RXR-alpha (Homo sapiens) (P19793 whole entry, looked up, the tested form may be a part): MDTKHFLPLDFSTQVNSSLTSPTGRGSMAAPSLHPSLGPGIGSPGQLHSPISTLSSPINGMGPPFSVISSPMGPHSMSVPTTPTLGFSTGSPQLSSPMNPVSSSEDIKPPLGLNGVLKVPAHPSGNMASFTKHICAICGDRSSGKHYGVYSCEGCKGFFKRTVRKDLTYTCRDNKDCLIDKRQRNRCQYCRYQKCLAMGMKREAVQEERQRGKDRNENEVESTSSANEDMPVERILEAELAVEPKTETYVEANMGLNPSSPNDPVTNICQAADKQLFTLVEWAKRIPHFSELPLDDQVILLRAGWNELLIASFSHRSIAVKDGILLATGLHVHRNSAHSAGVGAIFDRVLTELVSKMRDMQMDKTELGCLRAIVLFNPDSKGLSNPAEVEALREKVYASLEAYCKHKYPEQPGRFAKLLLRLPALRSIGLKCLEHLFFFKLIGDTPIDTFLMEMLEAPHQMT
Chain of human Thyroid Receptor alpha (THRa1), THRA (gene 7067) (P10827 whole entry, looked up, the tested form may be a part): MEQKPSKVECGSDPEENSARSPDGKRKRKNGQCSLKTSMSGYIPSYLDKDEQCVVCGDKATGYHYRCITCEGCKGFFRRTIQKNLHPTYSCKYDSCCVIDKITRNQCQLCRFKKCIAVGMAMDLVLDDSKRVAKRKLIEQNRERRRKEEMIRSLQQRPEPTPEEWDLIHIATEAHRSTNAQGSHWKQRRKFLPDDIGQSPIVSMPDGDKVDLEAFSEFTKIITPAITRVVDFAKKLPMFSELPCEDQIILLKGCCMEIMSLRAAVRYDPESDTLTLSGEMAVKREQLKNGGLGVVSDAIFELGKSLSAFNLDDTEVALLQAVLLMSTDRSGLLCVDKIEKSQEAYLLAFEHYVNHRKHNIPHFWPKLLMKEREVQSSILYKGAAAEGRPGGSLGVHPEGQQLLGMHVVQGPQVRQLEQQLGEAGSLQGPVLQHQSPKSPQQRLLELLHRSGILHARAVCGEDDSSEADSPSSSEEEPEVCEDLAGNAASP
Chain of human Retinoid X Receptor beta (RXRb), RXRB (gene 6257) (P28702 whole entry, looked up): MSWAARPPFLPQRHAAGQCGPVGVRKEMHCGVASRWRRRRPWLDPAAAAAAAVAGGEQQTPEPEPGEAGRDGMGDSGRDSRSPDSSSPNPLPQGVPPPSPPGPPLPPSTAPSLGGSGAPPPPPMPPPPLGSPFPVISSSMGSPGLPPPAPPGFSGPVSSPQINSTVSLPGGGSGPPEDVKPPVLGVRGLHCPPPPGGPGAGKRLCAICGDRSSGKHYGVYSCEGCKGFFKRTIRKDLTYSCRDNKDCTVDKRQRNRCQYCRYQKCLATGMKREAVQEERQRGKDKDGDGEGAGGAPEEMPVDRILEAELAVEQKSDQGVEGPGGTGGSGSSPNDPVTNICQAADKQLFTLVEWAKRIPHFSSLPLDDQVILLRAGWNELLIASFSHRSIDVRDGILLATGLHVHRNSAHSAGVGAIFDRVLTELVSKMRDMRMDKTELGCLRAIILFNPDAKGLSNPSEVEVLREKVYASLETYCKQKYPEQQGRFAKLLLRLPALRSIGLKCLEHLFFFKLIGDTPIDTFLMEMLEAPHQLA
Chain of human Vitamin D Receptor (VDR), VDR (gene 7421) (P11473 whole entry, looked up, the tested form may be a part): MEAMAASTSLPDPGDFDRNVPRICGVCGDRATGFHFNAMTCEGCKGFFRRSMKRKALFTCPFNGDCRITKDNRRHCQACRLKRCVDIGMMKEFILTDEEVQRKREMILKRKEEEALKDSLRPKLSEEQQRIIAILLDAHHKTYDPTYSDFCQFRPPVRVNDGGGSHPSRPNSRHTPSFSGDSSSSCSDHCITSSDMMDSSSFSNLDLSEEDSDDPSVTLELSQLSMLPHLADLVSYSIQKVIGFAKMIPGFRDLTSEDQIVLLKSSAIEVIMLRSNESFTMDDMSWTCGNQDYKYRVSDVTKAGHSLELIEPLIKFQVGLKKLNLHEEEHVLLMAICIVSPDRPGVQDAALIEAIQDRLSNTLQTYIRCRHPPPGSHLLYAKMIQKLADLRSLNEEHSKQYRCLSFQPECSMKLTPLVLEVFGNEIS
Chain of E-selectin (Homo sapiens) (P16581 whole entry, looked up): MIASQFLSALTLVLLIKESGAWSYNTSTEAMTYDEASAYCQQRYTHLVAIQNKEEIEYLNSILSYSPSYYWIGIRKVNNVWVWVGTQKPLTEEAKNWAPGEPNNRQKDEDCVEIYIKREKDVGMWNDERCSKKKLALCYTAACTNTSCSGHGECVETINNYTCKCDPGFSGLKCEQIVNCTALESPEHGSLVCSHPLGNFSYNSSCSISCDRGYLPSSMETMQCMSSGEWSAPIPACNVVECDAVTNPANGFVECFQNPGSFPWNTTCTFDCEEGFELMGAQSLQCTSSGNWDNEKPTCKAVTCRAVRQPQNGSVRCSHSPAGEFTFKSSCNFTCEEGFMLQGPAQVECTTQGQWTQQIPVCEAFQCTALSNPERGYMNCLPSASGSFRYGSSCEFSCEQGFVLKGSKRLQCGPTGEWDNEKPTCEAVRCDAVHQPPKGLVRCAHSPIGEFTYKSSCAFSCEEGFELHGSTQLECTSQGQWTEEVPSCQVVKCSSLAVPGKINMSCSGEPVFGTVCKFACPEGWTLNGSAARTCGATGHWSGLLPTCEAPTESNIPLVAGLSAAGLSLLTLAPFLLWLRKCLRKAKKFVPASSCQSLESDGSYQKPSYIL
Chain of human RAR-related Orphan Receptor gamma (RORg), RORC (gene 6097) (P51449 whole entry, looked up, the tested form may be a part): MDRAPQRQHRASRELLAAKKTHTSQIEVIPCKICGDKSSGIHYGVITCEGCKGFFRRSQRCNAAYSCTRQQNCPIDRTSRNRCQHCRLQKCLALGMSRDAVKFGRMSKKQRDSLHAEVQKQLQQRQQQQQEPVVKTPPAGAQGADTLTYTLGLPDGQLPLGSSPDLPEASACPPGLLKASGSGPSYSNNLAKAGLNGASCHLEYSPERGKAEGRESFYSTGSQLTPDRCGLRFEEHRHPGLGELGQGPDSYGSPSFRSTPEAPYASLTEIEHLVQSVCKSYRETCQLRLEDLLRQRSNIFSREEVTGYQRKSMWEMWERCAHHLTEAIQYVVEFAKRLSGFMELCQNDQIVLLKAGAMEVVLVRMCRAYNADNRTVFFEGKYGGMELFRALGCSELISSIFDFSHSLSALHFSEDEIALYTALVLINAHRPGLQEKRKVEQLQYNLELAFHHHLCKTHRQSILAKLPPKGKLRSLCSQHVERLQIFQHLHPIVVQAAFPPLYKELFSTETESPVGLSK

Regarding `FC(F)(F)C(F)(F)C(F)(F)C(F)(F)C(F)(F)C(F)(F)CCS`, the call in test [1], in [2], in [3], in test [4], in test [5] and in test [6] was inactive. Also, the outcome in test [7], in test [8], in [9], in test [10], in [11] and in [12] was inactive. For the same compound, the outcome in [13], in test [14], in test [15] and in test [16] was inactive.

For the compound `C#C[C@]1(O)CC[C@H]2[C@@H]3CCc4cc(OC)ccc4[C@H]3CC[C@@]21C`, the result in test [2], in test [17], in test [3], in test [4], in test [6] and in [7] was inactive. Further, the outcome in test [10], in [11], in [12], in [13], in [14] and in [15] was inactive. The result in test [19] and in test [16] was inactive. Also, the figures for the AC50 in test [5], in [8] and in test [18] were 998 nM (active), 31.2 µM (active) and 37.5 µM (active), respectively.

Regarding `CN(C)Cc1ccccc1O`, the result in [17] and in test [3] was inactive.

With `FC(F)(F)C(F)(F)CNCC(F)(F)C(F)(F)F`, the result in test [2], in [17], in test [3], in test [4], in test [5] and in [6] was inactive. Besides, the outcome in test [7], in [8], in [10], in [11], in test [12] and in test [13] was inactive. Moreover, the result in test [14], in test [15], in test [19] and in test [16] was inactive.

Turning to `O=C(Cl)C(F)(F)C(F)(F)C(F)(F)C(F)(F)C(F)(F)C(F)(F)C(F)(F)C(F)(F)F`, the compound was called inactive in test [2], in test [4], in test [6], in test [7], in test [10] and in [11]. Moreover, the result in test [14], in [15] and in test [16] was inactive. In addition, the AC50 (as a rule, the midpoint of the concentration-response curve, whichever way the signal moves) in test [17] was 25.7 µM (active); in [5] it was 46.4 µM (active) and 46.3 µM (active) and 55 µM (active); in [6], 49.7 µM (active); in test [7] it was 5.95 µM (active); in test [8], 49.4 µM (active) and 51.1 µM (active) and 52.5 µM (active); in test [12] it was 45 µM (active) and 50.8 µM (active) and 49.9 µM (active). Besides, the AC50 in test [13] was 50.8 µM (active) and 51.7 µM (active) and 52 µM (active); in test [15], 30 µM (active).

Take `CC(Cc1ccc(O)c(O)c1)C(C)Cc1ccc(O)c(O)c1` (stereo unspecified): the call in test [1], in [2] and in test [11] was inactive.

Regarding `FC(F)(F)C(F)(F)C(F)(F)C(F)(F)C(F)(F)C(F)(F)C(F)(F)C(F)(F)CCS`, the compound was called inactive in [2], in test [3], in [4], in test [5], in test [6] and in test [7]. In addition, the outcome in [8], in test [9], in test [10], in [11], in test [12] and in test [13] was inactive. Further, the outcome in [14], in test [15], in [19] and in test [16] was inactive.

`CS(C)(=O)=O`: the compound was classed as inactive in [2], in test [4], in [5], in test [6], in test [7] and in test [8]. Besides, the outcome in test [9], in [10], in [12], in test [13], in test [18] and in test [14] was inactive. Also, the result in test [15] and in test [16] was inactive.

Source of the values: PubChem BioAssay (EPA / NIEHS).
